# Assay results from PubChem BioAssay.
# A number with no mark means an inactive call. The source made the active and inactive calls.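 The calls were made as follows, unless noted: active = mean inhibition above 46.68%, the untreated control wells mean plus 3 SD; inactive = the rest.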
# Assays:
# [1] = molecular target: Nuclear receptor coactivator 1 (Homo sapiens) (UniProt Q15788); assay: SRC1 coactivator transcriptional activity inhibitors, confirmation, cell-based, luminescence, quadruplicate (AID 588820); settings: HEK293 GAL4-SRC1 luciferase reporter, at 3.6 µM, active compounds read high;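 also: 0% = DMSO wells and 100% = gossypol 36 µM treated wells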
# Sequence of Nuclear receptor coactivator 1 (Homo sapiens) (Q15788 whole entry, looked up, the tested form may be a part): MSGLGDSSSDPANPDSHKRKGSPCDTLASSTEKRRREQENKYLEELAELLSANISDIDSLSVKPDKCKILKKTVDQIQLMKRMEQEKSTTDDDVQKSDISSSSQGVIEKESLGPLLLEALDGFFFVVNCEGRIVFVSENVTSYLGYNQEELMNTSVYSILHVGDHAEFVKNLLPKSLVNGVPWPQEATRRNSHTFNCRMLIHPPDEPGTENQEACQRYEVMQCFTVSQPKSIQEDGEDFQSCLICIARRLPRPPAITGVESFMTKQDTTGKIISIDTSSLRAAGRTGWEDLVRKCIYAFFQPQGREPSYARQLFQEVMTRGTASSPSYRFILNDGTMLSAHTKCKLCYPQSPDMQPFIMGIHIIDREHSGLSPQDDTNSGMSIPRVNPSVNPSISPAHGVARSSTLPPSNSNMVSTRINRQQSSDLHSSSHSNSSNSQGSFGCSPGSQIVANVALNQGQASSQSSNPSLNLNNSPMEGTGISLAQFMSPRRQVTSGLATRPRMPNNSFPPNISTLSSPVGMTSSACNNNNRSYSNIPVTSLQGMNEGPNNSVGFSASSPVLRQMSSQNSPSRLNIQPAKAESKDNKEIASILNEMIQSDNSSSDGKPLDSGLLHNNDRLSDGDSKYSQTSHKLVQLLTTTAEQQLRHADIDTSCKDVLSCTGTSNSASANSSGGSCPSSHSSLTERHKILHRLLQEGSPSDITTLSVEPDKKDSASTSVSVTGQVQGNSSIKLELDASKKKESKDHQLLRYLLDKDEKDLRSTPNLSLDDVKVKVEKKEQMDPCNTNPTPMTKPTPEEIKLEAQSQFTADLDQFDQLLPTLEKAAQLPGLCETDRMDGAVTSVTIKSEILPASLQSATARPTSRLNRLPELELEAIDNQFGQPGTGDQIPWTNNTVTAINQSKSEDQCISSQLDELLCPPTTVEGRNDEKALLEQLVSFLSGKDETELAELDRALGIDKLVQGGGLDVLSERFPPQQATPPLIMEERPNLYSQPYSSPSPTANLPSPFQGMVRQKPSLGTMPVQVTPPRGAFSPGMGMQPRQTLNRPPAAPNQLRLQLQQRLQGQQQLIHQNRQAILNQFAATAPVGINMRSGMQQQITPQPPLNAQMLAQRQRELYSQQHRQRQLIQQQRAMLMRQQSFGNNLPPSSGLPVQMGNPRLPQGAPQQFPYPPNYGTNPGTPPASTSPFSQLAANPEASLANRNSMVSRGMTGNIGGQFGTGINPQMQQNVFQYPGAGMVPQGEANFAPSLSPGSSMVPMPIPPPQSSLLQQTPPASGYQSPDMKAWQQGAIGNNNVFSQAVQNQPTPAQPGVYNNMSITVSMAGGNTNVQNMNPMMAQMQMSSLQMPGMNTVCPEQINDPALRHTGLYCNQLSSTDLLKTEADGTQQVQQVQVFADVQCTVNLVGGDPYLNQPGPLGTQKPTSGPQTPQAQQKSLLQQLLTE
# [2] = VP16 transactivation inhibitors, counter-screen for SRC1 inhibitor project, cell-based, luminescence, high throughput (AID 588824; in the data active = inhibition above about 25%); settings: cell-based VP16 transactivation luciferase luminescence; at 3.6 µM; active compounds read high
Compound,inhibition [1] [%],inhibition [2]
CSc1nc2[nH]ncc2c(=O)[nH]1,-1.61,1.46%
Cc1ccc(NC(=O)c2cnc(N3CCN(c4ccccn4)CC3)c3ccccc23)c(Br)c1,-15.2,17.7%
COc1cc2c(cc1OC)C(C)N(C(=O)c1cc3ccccc3o1)CC2 (stereo not given),-4.6,2.25%
CS(=O)(=O)Nc1cccc(NC(=O)C2Cc3c(-c4ccco4)ccnc3O2)c1 (stereo not given),22.6,14.9%
CC(C)Oc1ccccc1NC(=O)CSc1nc2ccccc2c(=O)n1C,-5.84,13.4%
CCC(Cc1ccccc1)NC(=O)CCNS(=O)(=O)c1cc(Br)cnc1N (stereo not given),0.75,5.04%
COc1ccc(S(=O)(=O)N2CCOC23CCN(S(=O)(=O)c2ccc(Cl)cc2)CC3)cc1,-7.54,-6.07%
O=C(Cc1cccs1)N(CC1CCCO1)C1(C(=O)NC2CCCCC2)CCCCC1 (stereo not given),7.13,14.9%
COc1ccc(-c2cn[nH]c2C)cc1,-12,5.39%
CN(C1CCCCC1)S(=O)(=O)c1ccc(NC(=O)C2CCCCC2)cc1,-0.79,11%
CC(=O)OCC1OC(n2cc(F)c(=O)[nH]c2=O)C(OC(C)=O)C1OC(C)=O (stereo not given),5.02,22.9%
CS(=O)(=O)c1ccc(C(=O)OCC(=O)NC(=O)Cc2ccccc2)cc1,-5.88,-3.13%
O=C(NCCC(=O)N1CCCC(C(F)(F)F)C1)c1ccc(Br)cc1 (stereo not given),-7.52,-9.82%
CSCCC(NC(=O)c1ccco1)C(=O)OCC(=O)N(Cc1ccccc1)C(C)(C)C (stereo not given),-15.8,-3.79%
CC(=O)Nc1ccc(NC(=O)C(C)OC(=O)CCSc2ccccc2Cl)cc1 (stereo not given),-6.34,4.67%
CCc1ccc(CN(C)C(=O)C2CCC(=O)N(CC3CCCCC3)C2)cc1 (stereo not given),-5.12,2.92%
O=C(CS(=O)c1ccc(F)cc1)N1CCOCC1 (stereo not given),-1.56,-3.56%
COc1cc(NC(=O)c2cc3cccc(OC)c3o2)cc(C(=O)Nc2cccc(C(F)(F)F)c2)c1,-23.9,18.4%
O=S(=O)(NCC1CN(S(=O)(=O)c2c(F)cccc2F)C1)c1ccc2c(c1)OCCO2,2.79,17.9%
Cc1ccc(C)c(S(=O)(=O)N2CCN(C(=O)C3CCN(C(=O)c4ccc(F)cc4)CC3)CC2)c1,-10.9,1.93%
O=C(c1nnsc1S(=O)c1ccc(Cl)cc1)N1CCOCC1 (stereo not given),-24.9,-6.26%
CC(=O)c1cccc(NC(=O)COc2cc3oc(=O)c(CC(C)O)c(C)c3cc2Cl)c1 (stereo not given),28.4,22%
Cc1cccc(C)c1NC(=O)CN(C)CC(=O)Nc1ccc(F)c(Cl)c1,4.35,11.2%
CC(NC(=O)CSc1nc2ccccc2n1C)c1ccccc1 (stereo not given),0.06,-11.7%

Compound,inhibition [1] [%],inhibition [2]
CC(C)C[C@H]1CNC(=S)N1C[C@H]1CCCN1C[C@H](CC(C)C)N1C[C@H](CC(C)C)N(CCc2ccccc2)C1=S,-1.01,1.5%
Cc1ccc(OCC(=O)Oc2c(C)cccc2C)cc1C,-3.92,-9.72%
O=c1c2ccccc2oc2ccc(C#CC3(O)CCCCC3)cc12,-38.7,-23.9%
CC(C)N1C(=O)c2ccccc2N(Cc2ccccc2)S1(=O)=O,-4.94,1.81%
CC1(C(=O)NS(=O)(=O)Cc2cccc(Cl)c2)CCN1C(=O)Cc1ccc(-c2ccccc2)cc1 (stereo not given),-5.52,-14.3%
Cc1ccc(CNc2ncnc3ccc(-c4ccc(CO)o4)cc23)o1,11.8,14.7%
Cc1ccc(NS(=O)(=O)c2ccc(C(=O)NC3CCN(Cc4ccccc4)CC3)cc2)cc1,-9.12,24.2%
N#Cc1cc2ccncc2c2ccccc12,30.8,16.7%
CC(=O)c1sc2nc(C)c3c(c2c1N)CCCC3,13.4,3.88%
Cc1ccc(S(=O)(=O)N(C)C)cc1NC(=O)COC(=O)CCC1CCCC1,8.06,5.41%
CC(C)(C)c1ccc(-n2ncc3c2CCCC3NC(=O)CN2CCOC2=O)cc1 (stereo not given),-6.1,7.65%
COc1ccc(-c2cc(C(=O)NCCCN3CCOCC3)c3ccccc3n2)cc1OC,-12.4,-2.84%
CN(C(=O)c1cccc(NC(=O)Cc2ccc(NC(=O)C3CCCN(C(=O)CCc4ccccc4)C3)cc2)c1)C1CCCC1 (stereo not given),-3.52,19.6%
COc1ccc(NC(=O)COc2ccccc2Cc2ccccc2)cc1S(N)(=O)=O,38.1,32.3% (active)
O=C1CCC/C1=c1\s/c(=C/c2cccnc2)c(=O)n1-c1ccccc1,25.6,17.8%
COc1ccccc1NC(=O)CN(c1ccccc1)S(=O)(=O)c1ccccc1,-16.7,-7.82%
NS(=O)(=O)c1ccc(Nc2nc(-c3cccnc3)cs2)cc1,15.8,11.7%
CC1CCN(C(=O)c2scc3c2OCCO3)CC1,18.3,8.58%
COc1cc2c3c([nH]c2cc1F)C(=O)NCC3,19.2,14.9%
NS(=O)(=O)c1ccc(NC(=O)c2cccc3cc4ccccc4nc23)cc1,-13.3,9.91%
CCOC(=O)c1c(-c2ccccc2)csc1NC(=O)c1nn(CC)cc1Br,-4.38,-7.57%
CCCCNC(=O)C1(C)CCCCN1C(=O)c1ccc2c(c1)C(C)(C)CCC2(C)C (stereo not given),7.49,10.7%
C/C(=N\N=C1\NC(=O)C(CC(=O)O)S1)c1ccccn1 (stereo not given),-1.33,-8.7%
O=[N+]([O-])c1ccc(CSc2ccc(S(=O)(=O)N3CCOCC3)cn2)cc1,-7.09,0.46%

Compound,inhibition [1] [%],inhibition [2]
CCOc1ccc(CCN2C(=S)N([C@@H](Cc3ccc(O)cc3)CN3CCC[C@@H]3CN3C(=S)NC[C@@H]3CC(C)C)C[C@@H]2CC(C)C)cc1,-13,-0.17%
O=C(CN1C(=O)COc2ccccc21)Nc1ccccc1F,-26,1.99%
Cc1ccc(C(=O)NCCn2cc(SCC(=O)Nc3cc(C)on3)c3ccccc32)cc1,0.49,-11.3%
Cc1nc(N/N=C/c2ccc(O)cc2O)cc(N2CCOCC2)n1,-26.5,-14.6%
Cn1c(=O)c([N+](=O)[O-])c(NCCc2ccccc2)c2ccccc21,4.22,4.74%
Cc1cc(C)n(-c2ccc(C(=O)Nc3ccc(C)c(S(=O)(=O)N4CCOCC4)c3)cc2)n1,0.36,-1.58%
O=C(CSc1nc(-c2cccs2)cc(C(F)(F)F)n1)Nc1cc(OCC(F)(F)C(F)F)cc([N+](=O)[O-])c1,17.1,-0.51%
Brc1ccc2ncnc(NCc3ccco3)c2c1,32.1,31.2% (active)
CCc1nnc(SCc2ccc(C(=O)OC)o2)n1N,-6.33,4.87%
CCn1c(=O)n(CC)c2cc(N3CCCC3)c(NC(=O)c3ccccc3OC)cc21,-13.7,-7.42%
Cc1ccc(S(=O)(=O)N2CCN(c3ncnc4sccc34)CC2)cc1C,-1.32,21.7%
O=C(Nc1ccccc1N1CCOCC1)c1ccc(N2CCOCC2)c([N+](=O)[O-])c1,-19.5,-16.2%
Cc1cccnc1NC(=O)c1cccc(S(=O)(=O)NCc2ccccc2)c1,-10.8,3%
C=CCSc1nnc(-c2cc(C(C)(C)C)nn2Cc2ccc(F)cc2)n1C,1.92,4.7%
O=S(=O)(c1cccc(C(F)(F)F)c1)N1c2ccccc2-n2cccc2C1c1cccnc1 (stereo not given),12.9,17.7%
CCOC(=O)C(Cc1c(F)cccc1Cl)c1ccno1 (stereo not given),-2.31,-14.2%
Cc1ccc(-n2c(C)nn(CC3CC3)c2=O)cc1,2.58,-3.08%
Cc1cccc(NC(=O)CSCC(=O)N2CCN(Cc3ccc4c(c3)OCO4)CC2)c1,2.48,1.12%
COc1ccc2c(c1)c(C(C)=O)c(C)n2-c1ccccc1,13.5,19.1%
CSC1=NCCCN1C(=O)c1c(-c2ccccc2Cl)noc1C,0.66,-14.8%
COc1ccc(-c2[nH]ncc2CN2CCC(O)(c3ccc(Cl)cc3)CC2)cc1,13.2,10.8%
COc1ccc(C2c3cc(OC)c(OC)cc3CCN2S(C)(=O)=O)cc1OC (stereo not given),9.85,9.73%
